CYP2C19 activ = cytochrome P450 2C19 (human) activation; recombinant CYP2C19, luciferin-H EGE luminescence; stronger effect = higher value; 0 = fully inhibited enzyme, 1 = untreated enzyme; P33261; 96,000 tested, under 10 active; activation factor at 5 µM;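 active = activation factor of at least 2 at 5 µM in the primary screen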;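 note: 0 = wells with 2.5 mM tranylcypromine and 1 = vehicle-only wells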
CYP2C9 activ = CYP2C9 (human) activation; P11712; recombinant CYP2C9, luciferin-H conversion, luminescence; stronger effect = higher value; factor 1 = untreated enzyme, 0 = blocked; activation factor at 5 µM; hit rate 1.4% among 96,000; AID 1024;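 active = activation factor of 2 or more for CYP2C9 at a 5 µM dose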;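 note: 0 = sulfaphenazole-blocked wells and 1 = vehicle-only wells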
Target sequence (P11712 whole entry, looked up): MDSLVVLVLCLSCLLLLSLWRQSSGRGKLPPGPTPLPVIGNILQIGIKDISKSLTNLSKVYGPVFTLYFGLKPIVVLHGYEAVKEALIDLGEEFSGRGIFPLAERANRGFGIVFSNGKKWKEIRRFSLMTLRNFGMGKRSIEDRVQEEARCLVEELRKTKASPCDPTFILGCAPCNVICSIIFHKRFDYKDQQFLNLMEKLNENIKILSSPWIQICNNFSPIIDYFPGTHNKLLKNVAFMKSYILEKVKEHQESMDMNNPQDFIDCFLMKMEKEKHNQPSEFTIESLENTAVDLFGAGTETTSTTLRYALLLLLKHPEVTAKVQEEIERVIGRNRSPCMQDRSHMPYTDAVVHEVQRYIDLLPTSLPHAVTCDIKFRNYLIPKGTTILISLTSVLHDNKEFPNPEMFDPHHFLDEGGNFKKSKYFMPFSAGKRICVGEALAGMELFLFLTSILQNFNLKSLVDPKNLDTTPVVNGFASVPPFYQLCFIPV
Measles CPE = protection of cells from measles virus; Measles virus-infected cells, CPE protection, absorbance; protection (pct of control), % at 4 µM; hit rate 1.5% among 140,000; AID 841; in the data active = protection mostly above about 24%, no sharp cut-off; inactive = mostly below about 26%
CYP2C19 inh = inhibitors of human CYP2C19 | hit rate 21% among 96,000 | inhibition, % at 5 µM | CYP2C19 Supersomes, luciferin-H EGE luminescence, 30 min | AID 778;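 active = CYP2C19 inhibition above a set limit at 5 µM in the primary screen, cut at about 50% in these data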;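 note: plate controls were negative control wells for no effect and 2.5 mM tranylcypromine positive control for full effect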
CYP2C9 inhib = inhibitors of human CYP2C9 | hit rate 20% among 96,000 | CYP2C9 Supersomes, luciferin-H conversion, luminescence | P11712 | inhibition, % at 5 µM;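 active = blocking of liver enzyme CYP2C9 beyond about 50% at 5 µM, limit read from the data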
Numbers without * were called inactive; . = no result shown. A selection: hits, their analogues and other compounds. The true share with any hit is near 22%.

SMILES | CYP2C19 activ | CYP2C9 activ | Measles CPE | CYP2C19 inh | CYP2C9 inhib
O=C(c1cc(-c2ccc(Cl)c(Cl)c2)on1)N1CCN(c2ccccc2)CC1 | 1.1 | 1 | 41 | -6 | 4
O=C1C(Cl)=C(N2CCOCC2)C(=O)N1c1ccccc1Cl | 0.1 | 0.9 | . | 94* | 9
CC1=[N+]([O-])C(C)(C)C(C)N(O)C1=O (configuration not stated) | 1.2 | 1.1 | 4 | -16 | -12
Cc1cc(C)nc(NC2=NCC(=O)N2c2ccc(F)c(Cl)c2)n1 | 1.2 | 1.2 | 5 | -20 | -21
N#Cc1c(NC(=O)C2CC(c3ccccc3Cl)=NO2)sc2c1CCC2 (configuration not stated) | 0.9 | 0.5 | 18 | 7 | 50
CN=C1c2cc3c(Br)c(OC)ccc3n2CCN1C | 1 | 0.9 | 9 | 4 | 8
Cc1cccc(-c2noc(Cc3ccccc3)n2)c1 | 1 | 1 | 21 | -1 | 1
Cc1cc(C)c(S(=O)(=O)N2CCN(C)CC2)c(C)c1 | 0.9 | 2.2* | 10 | 7 | -122
Cc1cccc(C)c1OCc1nnc(SCC(=O)Nc2ccccc2F)o1 | 0.9 | 0.4 | 12 | 13 | 59*
O=C(/C=N/O)Nc1cccnc1 | . | . | 24 | . | .
O=C(O)c1cccc(CSc2nnc(-c3ccco3)o2)c1 | 1.1 | 1.1 | 21 | -5 | -8
COc1cc(NC(=O)c2ccc(COc3ccccc3Br)o2)cc(OC)c1OC | 0.7 | 0.6 | 9 | 31 | 41
CC1(C)C(=O)C2(CCCCC2)C(=O)OC1c1ccc(O)cc1 (configuration not stated) | 0.2 | 0.4 | 14 | 77* | 60*
O=C(c1ccccc1)c1coc2ccc(O)c(CN3CCOCC3)c12 | 0 | 0.4 | 6 | 96* | 56*
CCC(=O)N1CCCc2cc(S(=O)(=O)N3CCN(c4ccccn4)CC3)ccc21 | 0.5 | 0.2 | 6 | 50* | 80*
O=C(NC1=NCCS1)c1csc2ccccc12 | 0.6 | 1.1 | 5 | 44 | -12
Fc1ccc(NC(=S)NC2CCCCC2)c(F)c1F | . | . | 6 | . | .
O=C(OCC(=O)c1ccc[nH]1)c1ccc(S(=O)(=O)N2CCCCC2)cc1 | 0.9 | 0.8 | 11 | 6 | 21
CC1(C)Cc2c(c(N3CCOCC3)nc3sc4c(NN)ncnc4c23)CS1 | 1.2 | 0.9 | 9 | -18 | 10
CCOC(=O)Cc1csc(NC(=O)CN2C(=O)c3ccccc3S2(=O)=O)n1 | 1 | 0.6 | 2 | 0 | 37
O=c1c(-c2ccccc2)n[nH]c2ccccc12 | 0.8 | 0.7 | 10 | 22 | 31
Cc1cccc(NCc2nc3ccccc3n2Cc2ccccc2)c1 | 0 | 0 | 9 | 96* | 96*
CCNC(=O)Nc1cc2nc(C)n(Cc3ccc(Br)cc3)c2nc1C | 0.2 | 0.7 | 1 | 80* | 30
CCOCCCNCc1cc(Br)ccc1OCc1ccccc1 | . | . | 16 | . | .
Cc1cccc(N2CCN(C(=O)c3ccc(CS(=O)(=O)c4ccccc4C)o3)CC2C)c1 (configuration not stated) | 0.4 | 0.2 | 6 | 58* | 84*
SMILES | CYP2C19 activ | CYP2C9 activ | Measles CPE | CYP2C19 inh | CYP2C9 inhib
CC(NC(=O)N(Cc1ccccc1)Cc1ccc2c(c1)OCO2)(C(F)(F)F)C(F)(F)F | 0.1 | 0.1 | 16 | 86* | 93*
O=C(/C=C/c1ccco1)NC(=S)Nc1ccc(O)c(-c2nc3ccccc3s2)c1 | . | . | 11 | . | .
COC(=O)Cc1ccc(NC(=S)N2CCN(c3cccc(O)c3)CC2)cc1 | . | . | 24 | . | .
OCCn1c(SCCOc2ccccc2F)nc2ccccc21 | 0.1 | 0.5 | 1 | 94* | 52*
Cc1c(C#N)c2ccccc2n1CC(=O)NC(C)c1ccccc1 (configuration not stated) | 0.1 | 0.4 | 39 | 87* | 59*
CCOC(=O)Cn1c(=O)oc2cc(S(=O)(=O)Nc3cccc(C)c3)ccc21 | 0.5 | 0.5 | 2 | 50* | 54*
O=C(NCc1ccco1)C1CCCCN1S(=O)(=O)c1ccc(F)cc1 (configuration not stated) | 0.4 | 0.7 | 0 | 61* | 31
CCOC(=O)c1cc(NC(=O)c2ccoc2C)cc(C(=O)OCC)c1 | 0.6 | 0.5 | 10 | 40 | 52*
CSc1nc(C)cc(/C=C\c2ccccc2)c1C#N | 0.8 | 1 | -1 | 20 | 3
CC(C)CNC(=O)C1CCN(c2ccc(S(=O)(=O)N3CCOCC3)cc2)CC1 | 1.1 | 0.7 | 19 | -14 | 28
CCOC(=O)c1oc2cccc(O)c2c1C | 0.6 | 2.4* | 13 | 45 | -144
Cc1c(C(=O)N2CC(C)OC(C)C2)sc2nc(-c3ccc(F)cc3)cn12 (configuration not stated) | 1.1 | 1.1 | 14 | -12 | -9
CC(=O)c1ccc(N2CCN(C(=O)C3CCN(S(=O)(=O)Cc4ccccc4)CC3)CC2)cc1 | 1 | 0.3 | 4 | 4 | 67*
CCc1nc(SCCO)c2oc3ccccc3c2n1 | 0.5 | 0.3 | 3 | 51* | 66*
CCCCOC(=O)c1ccc(NC(C)=O)cc1 | 0.8 | 0.8 | 1 | 18 | 25
COCCn1c(C)cc(C(=O)COC(=O)c2cc3c(s2)CCC3)c1C | 0.4 | 1.1 | 3 | 57* | -7
Fc1ccc(CN2CCSCC2)cc1Br | 0.2 | 0.8 | 3 | 84* | 16
COc1cc(/C=C/C(=O)NC(C)(C)C)ccc1OCc1ccccc1 | . | . | 27* | . | .
CCN(CC)S(=O)(=O)c1ccc(-c2nnc(SCC(=O)N3c4ccccc4CC3C)o2)cc1 (configuration not stated) | 1.1 | 1 | 15 | -8 | 4
CC(CC1C(C#N)=C(N)SC(N)=C1C#N)c1ccccc1 (configuration not stated) | 0.1 | 0 | 5 | 92* | 98*
CCCCC(c1nnnn1CC1CCCO1)N1CCN(c2nc3ccccc3s2)CC1 (configuration not stated) | 0.3 | 0.2 | 1 | 70* | 76*
COc1ccc(-c2nnc(SC(C)C(=O)Nc3nccs3)n2Cc2ccccc2)cc1OC (configuration not stated) | 0.6 | 0.4 | 19 | 44 | 56*
C=C(C)Cn1c(C2CC(=O)N(Cc3ccccc3)C2)nc2ccccc21 (configuration not stated) | 0.4 | 0.3 | . | 55* | 71*
COc1ccc(NC(=O)CN2CCCCC2)cc1 | 0.2 | 0.8 | 3 | 77* | 24
CC(=O)N(C)C1(c2nnnn2CCOC(=O)Nc2ccc(Cl)cc2)CCCCC1 | 0.1 | 0.5 | 4 | 93* | 48
SMILES | CYP2C19 activ | CYP2C9 activ | Measles CPE | CYP2C19 inh | CYP2C9 inhib
CCCCCn1c(CN2CCN(C)CC2)nc2c1c(=O)n(C)c(=O)n2C | 1.2 | 1.1 | 2 | -17 | -14
CCOc1ncccc1C(=O)NCC1COc2ccccc2O1 (configuration not stated) | 0.1 | 0.1 | 17 | 88* | 88*
Cc1cccc(Oc2ccc(C(=O)NC3CCSC3=O)cn2)c1C (configuration not stated) | 1.1 | 0.9 | 15 | -9 | 13
O=C(O)[C@@H]1CCCC[C@@H]1C(=O)N1CCc2ccccc2C1CN1C(=O)c2ccccc2C1=O (some centres not stated) | 1.1 | 1.1 | 64* | -7 | -8
COc1ccc(-c2csc(C3=C(O)CN(Cc4ccc(Cl)cc4)C3=N)n2)cc1OC | 0.6 | 0.1 | 1 | 43 | 89*
CC(CCc1ccccc1)NC(=O)c1ccc(C(=O)NC(C)CCc2ccccc2)cc1 (configuration not stated) | 0.9 | 0.8 | 4 | 10 | 16
